# Source: PubChem BioAssay (NCI)
# Compounds without any hit were thinned out: in the full panel of roughly 83,000, 20% have a hit.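 Growth was measured after 48 h exposure to one concentration of compound in 96-well plates. Values under 10 count as active.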 Values without a mark were called inactive. Calls of active or inactive are those of the source.
# Test system: HL-60(TB) leukemia
# Assay: NCI-60 one-dose screen, 48 h (100 = growth as untreated, 0 = no growth, -100 = all killed)
# Details: 10 µM unless noted
row,SMILES,growth
1,O=[N+]([O-])c1ccc(-c2cn3nc(-c4c[nH]c5ccccc45)sc3n2)cc1,95.3%
2,COc1ccc(-c2cc(-c3cc(OC)ccc3OC)nc(SCC(C)=O)c2C#N)cc1,86.3%
3,COc1ccc(NC(=S)NNc2ccc(-c3ccc(OC)c(OC)c3)nn2)cc1,98.9%
4,Cc1c(C(N)=O)sc2ncn(Cc3ccccc3)c(=O)c12,118%
5,C=C(CNCCO)[C@@H]1CC[C@]2(CO)CC[C@]3(C)[C@H](CC[C@@H]4[C@@]5(C)CCC(NCCc6ccc(O)cc6)C(C)(C)[C@@H]5CC[C@]43C)[C@@H]12 (stereo not given in full),-52.2% (active)
6,COc1ccc(/C=N/c2cc(C(C)(C)C)nn2-c2ccccc2)cc1,88.3%
7,O=C1Nc2ccc(Br)cc2/C1=N\N=C/c1cn(Cc2ccccc2)c2ccccc12,84.4%
8,CCOc1cc(-c2ccc[nH]2)[nH]c1/C=C1\N=C(C)C(C(=O)OC)=C1C,-42.7% (active)
9,CCCOC(=O)Nc1nc2ccc(SCC(C)C)cc2s1,15.9%
10,COc1cc(/C=C/C(=O)c2nc3cc(F)ccc3nc2C)cc(OC)c1OC,-45.6% (active)
11,COc1cccc(C(=O)NNc2nc(Cl)nc(Cl)n2)c1,96.2%
12,O=C(N/N=C/c1ccccc1Cl)c1cccc2ccccc12,127%
13,CC1=C(SCCC(=O)OC(C[Se]C2=C(C)C(=O)c3ccccc3C2=O)C(=O)NCCCCCC(=O)OCc2ccccc2)C(=O)c2ccccc2C1=O (stereo not given),-1.59% (active)
14,CC(C)C[C@H](NC(=O)CCn1ccc2ccccc2c1=O)B(O)O,28.1%
15,O=C1OCC2=C1C(c1cccc(F)c1)c1cc3c(cc1N2CCO)OCCO3 (stereo not given),-34.5% (active)
16,COc1ccc(C2CC(c3ccc(OC)c(OC)c3)=NN2C(=O)c2cc(OC)c(OC)c(OC)c2)c(OC)c1 (stereo not given),84%
17,COc1cc(C(=O)N2CCN(c3cc4c(cc3F)c(=O)c(C(=O)NO)cn4C3CC3)CC2)cc(OC)c1OC,101%
18,CCOC(Cc1c(N)[nH]c(=S)[nH]c1=O)OCC,90.3%
19,CCN1CCN(C(=O)[C@]23CCC(C)(C)C[C@@H]2C2=CC[C@@H]4[C@@]5(C)C/C(=C/c6ccncc6)C(=O)C(C)(C)[C@@H]5CC[C@@]4(C)[C@]2(C)CC3)CC1,-33.8% (active)
20,O/N=C1\c2ccccc2-c2ccc(Br)cc21,109%

row,SMILES,growth
1,O=C(NNC(=S)Nc1ccccc1)c1ccncc1,117%
2,Clc1ccc(-c2cc(-c3ccccc3)nc(N3CCN(CCCNc4ccnc5cc(Cl)ccc45)CC3)n2)cc1,-39% (active)
3,O=C(Nc1ccncc1)C(=O)c1cn(S(=O)(=O)c2ccccc2F)c2ccccc12,12.7%
4,O=C1/C=C/[C@@H](O)[C@@H]2C[C@@H](O)C[C@H]2/C=C/CCC[C@H](C(F)(F)F)O1,-32.7% (active)
5,NC(=O)CC1(c2ccccc2)CCCCC1,98.4%
6,COc1cc(/C=C/C(=O)c2cccc(-n3cc(-c4cc(OC)c(OC)c(OC)c4)[nH]c3=O)c2)cc(OC)c1OC,-18.5% (active)
7,C=C1C(=O)O[C@H]2[C@H]1CC/C(COC(=O)NCc1ccc(Cn3c(=O)sn(-c4ccc(I)cc4)c3=O)cc1)=C\CC[C@@]1(C)O[C@@H]21,-32% (active)
8,NC1(N2SC(S)=C3CCCC=C32)CCCCC1,89.6%
9,CSc1nc(C)c(C(=O)CCN2CCN(c3ccccn3)CC2)s1,102%
10,CN1CCN(c2ccc(NC3=C(Cl)C(=O)c4ncccc4C3=O)cc2C#N)CC1,-26.3% (active)
11,Clc1ccc(-c2nc(NCCc3ccccc3)nc3c(NCCc4ccccc4)cnn23)cc1,88.8%
12,N#C/C(=C\c1ccc(-c2ccc(Br)cc2)o1)c1nc(-c2cccs2)cs1,92.7%
13,COc1cccc(-c2nc3sccn3c2-c2ccnc(NCCCNS(=O)(=O)c3ccc(Cl)cc3)c2)c1,27.4%
14,CCc1cccc(CC)c1N1C(=O)C=CC1=O,-7.6% (active)
15,Cc1ccc(C)c(S(=O)(=O)NC2c3ccccc3Oc3ccccc32)c1,86.9%
16,COc1cc(C(=O)n2nc(NCCCc3ccccc3)c3cc(N)ccc32)cc(OC)c1OC,69.5%
17,N#Cc1c(-c2cccc(F)c2)cc(-c2cccnc2)[nH]c1=O,98%
18,O=C(/C=C/C12c3ccccc3C(c3ccccc31)C1C(=O)NC(=O)C12)c1ccc(I)cc1 (stereo not given),6.86% (active)
19,CC1=CNNc2c3ncnc-3ncn21,99.8%
20,COc1ccc(C2CC(=O)c3c(nc4ccc(Cl)cc4c3N)C2)cc1 (stereo not given),99.1%
